For one sequence, binding signal results are on record in publication PMC7862700, “An all-to-all approach to the identification of sequence-specific readers for epigenetic DNA modifications on cytosine”.

Holding throughout (assay): DAPPL (digital affinity profiling via proximity ligation, sequencing); 10 mM Tris-HCl pH 7.5, 50 mM NaCl, 1 mM DTT, 4% glycerol, room temperature, 30 min; GST-TFs on glutathione beads, 16-mer random dsDNA library, 0.1% formaldehyde crosslink after washing; high values mean tight binding
The target in one assay is T1, FLI1 (Homo sapiens, UniProt Q01543 1-452).
T1 sequence: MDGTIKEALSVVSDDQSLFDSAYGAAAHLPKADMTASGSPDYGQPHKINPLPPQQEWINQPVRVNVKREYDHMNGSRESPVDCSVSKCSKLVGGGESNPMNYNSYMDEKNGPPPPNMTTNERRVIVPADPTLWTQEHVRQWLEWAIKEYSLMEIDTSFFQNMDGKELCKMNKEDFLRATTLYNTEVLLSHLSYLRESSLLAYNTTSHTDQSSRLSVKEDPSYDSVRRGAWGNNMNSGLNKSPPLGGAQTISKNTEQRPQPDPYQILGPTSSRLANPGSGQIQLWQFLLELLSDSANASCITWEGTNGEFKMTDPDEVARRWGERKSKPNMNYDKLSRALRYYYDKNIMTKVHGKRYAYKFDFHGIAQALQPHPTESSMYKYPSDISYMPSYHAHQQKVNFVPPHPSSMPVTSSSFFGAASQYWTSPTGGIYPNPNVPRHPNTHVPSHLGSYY
Conditions: protein: recombinant; tags: N-terminal GST; dsDNA, one strand shown. Summed up:
(§1)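 A tag-only sample was pooled with DNA-barcoded human transcription factors that had been expressed in yeast as GST fusions and captured on glutathione beads. The pools were incubated for 30 min at room temperature with 200 nmole of a random double-stranded 16-mer DNA library in Tris/NaCl/DTT/glycerol buffer, then washed, crosslinked with 0.1% formaldehyde, proximity-ligated (BsaI/T4 ligase, 1 h, 37 °C), PCR-amplified and sequenced on an Illumina NextSeq500. Binding signal is each hexamer's read frequency for a factor divided by its frequency for the tag-only sample.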

In a further assay the target is T2, ELK1 (Homo sapiens, UniProt P19419 1-428).
T2 sequence: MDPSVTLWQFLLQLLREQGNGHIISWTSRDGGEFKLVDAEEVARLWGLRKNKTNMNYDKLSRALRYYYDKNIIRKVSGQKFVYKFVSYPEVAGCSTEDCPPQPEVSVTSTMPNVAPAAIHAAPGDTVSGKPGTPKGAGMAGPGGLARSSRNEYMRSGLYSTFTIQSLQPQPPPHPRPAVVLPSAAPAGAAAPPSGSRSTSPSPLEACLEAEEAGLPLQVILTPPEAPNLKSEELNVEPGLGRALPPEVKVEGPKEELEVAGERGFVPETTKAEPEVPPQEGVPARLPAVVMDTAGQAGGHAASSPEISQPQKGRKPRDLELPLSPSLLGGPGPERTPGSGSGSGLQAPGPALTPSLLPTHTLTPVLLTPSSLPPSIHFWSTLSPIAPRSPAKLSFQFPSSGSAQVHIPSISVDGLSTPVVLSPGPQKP
Conditions: protein: recombinant; tags: N-terminal GST; dsDNA, one strand shown. Summed up: as §1

The target in a further assay is T3, GABPA (Homo sapiens, UniProt Q06546 1-454).
T3 sequence: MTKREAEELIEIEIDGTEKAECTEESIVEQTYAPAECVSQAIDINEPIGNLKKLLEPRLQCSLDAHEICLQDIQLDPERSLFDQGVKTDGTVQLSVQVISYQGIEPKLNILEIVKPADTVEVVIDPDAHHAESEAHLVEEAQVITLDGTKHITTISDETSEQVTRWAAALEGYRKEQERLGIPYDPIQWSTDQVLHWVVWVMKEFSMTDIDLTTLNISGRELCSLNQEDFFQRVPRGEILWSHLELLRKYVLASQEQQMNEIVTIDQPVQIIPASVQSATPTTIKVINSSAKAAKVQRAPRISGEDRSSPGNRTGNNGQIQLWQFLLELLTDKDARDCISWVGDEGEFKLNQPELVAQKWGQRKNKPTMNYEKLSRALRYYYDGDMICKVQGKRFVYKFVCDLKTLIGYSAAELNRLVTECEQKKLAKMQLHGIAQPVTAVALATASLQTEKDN
To be noted: protein: recombinant; tags: N-terminal GST; dsDNA, one strand shown. In short, it runs like this:
as §1

The next assay deals with T4, ERG (Homo sapiens, UniProt P11308 1-479).
T4 sequence: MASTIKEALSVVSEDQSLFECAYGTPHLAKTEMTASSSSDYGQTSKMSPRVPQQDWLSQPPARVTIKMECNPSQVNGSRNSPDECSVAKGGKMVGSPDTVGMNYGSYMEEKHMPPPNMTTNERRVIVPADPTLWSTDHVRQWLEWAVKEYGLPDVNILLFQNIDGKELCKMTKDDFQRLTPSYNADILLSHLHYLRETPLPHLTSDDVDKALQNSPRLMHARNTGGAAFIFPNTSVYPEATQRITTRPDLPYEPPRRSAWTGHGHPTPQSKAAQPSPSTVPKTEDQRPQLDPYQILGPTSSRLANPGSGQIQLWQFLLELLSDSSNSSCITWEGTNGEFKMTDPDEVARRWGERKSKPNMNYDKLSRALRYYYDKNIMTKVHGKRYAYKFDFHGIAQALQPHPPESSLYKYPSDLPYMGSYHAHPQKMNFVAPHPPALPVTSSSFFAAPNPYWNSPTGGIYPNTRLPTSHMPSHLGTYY
Conditions: protein: recombinant; tags: N-terminal GST; dsDNA, one strand shown. In short, it runs like this: as §1

The next assay addresses ELF1 (Homo sapiens, UniProt P32519 1-619). To be noted: protein: recombinant; tags: N-terminal GST; dsDNA, one strand shown. In short, it runs like this: as §1
In the next assay the target is T5, EHF (Homo sapiens, UniProt Q9NZC4 1-300).
T5 sequence: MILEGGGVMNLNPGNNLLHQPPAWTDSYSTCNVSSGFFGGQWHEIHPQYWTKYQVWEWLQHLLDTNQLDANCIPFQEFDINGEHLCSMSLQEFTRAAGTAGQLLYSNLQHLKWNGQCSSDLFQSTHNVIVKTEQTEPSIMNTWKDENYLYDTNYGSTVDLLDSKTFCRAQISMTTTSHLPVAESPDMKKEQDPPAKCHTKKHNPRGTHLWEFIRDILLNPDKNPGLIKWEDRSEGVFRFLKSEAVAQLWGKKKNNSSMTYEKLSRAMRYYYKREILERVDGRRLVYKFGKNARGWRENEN
Conditions: protein: recombinant; tags: N-terminal GST; dsDNA, one strand shown. Summed up: as §1

For the next assay, the target named is SPI1 (Homo sapiens, UniProt P17947 1-270). To be noted: protein: recombinant; tags: N-terminal GST; dsDNA, one strand shown. Summed up:
as §1

A further assay concerns the target SPIB (Homo sapiens, UniProt Q01892 1-262). Conditions: protein: recombinant; tags: N-terminal GST; dsDNA, one strand shown. In short, it runs like this: as §1
Another assay concerns the target T6, ELK3 (Homo sapiens, UniProt P41970 1-407).
T6 sequence: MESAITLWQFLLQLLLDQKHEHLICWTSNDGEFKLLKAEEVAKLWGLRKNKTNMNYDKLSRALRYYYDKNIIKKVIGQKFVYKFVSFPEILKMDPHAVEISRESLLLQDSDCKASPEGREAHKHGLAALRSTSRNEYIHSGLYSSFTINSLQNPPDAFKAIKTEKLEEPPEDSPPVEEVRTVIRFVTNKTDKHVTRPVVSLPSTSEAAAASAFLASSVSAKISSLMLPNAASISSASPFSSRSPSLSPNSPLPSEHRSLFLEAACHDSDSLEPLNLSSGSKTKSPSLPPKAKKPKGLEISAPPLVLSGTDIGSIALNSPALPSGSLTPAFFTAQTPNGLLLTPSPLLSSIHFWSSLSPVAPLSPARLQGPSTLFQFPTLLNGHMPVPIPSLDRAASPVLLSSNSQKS
To be noted: protein: recombinant; tags: N-terminal GST; dsDNA, one strand shown. In short, it runs like this: as §1

A further assay deals with T7, FEV (Homo sapiens, UniProt Q99581 1-238).
T7 sequence: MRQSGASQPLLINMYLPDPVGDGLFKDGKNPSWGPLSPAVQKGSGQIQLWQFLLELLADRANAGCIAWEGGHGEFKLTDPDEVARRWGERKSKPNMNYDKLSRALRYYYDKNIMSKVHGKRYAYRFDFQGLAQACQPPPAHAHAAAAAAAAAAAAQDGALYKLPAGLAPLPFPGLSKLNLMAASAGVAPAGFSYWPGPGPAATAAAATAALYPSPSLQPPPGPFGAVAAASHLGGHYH
Conditions: protein: recombinant; tags: N-terminal GST; dsDNA, one strand shown. Summed up:
as §1

The next assay addresses ETV5 (Homo sapiens, UniProt P41161 1-510). Conditions: protein: recombinant; tags: N-terminal GST; dsDNA, one strand shown. Summed up: as §1
The target in a further assay is HSF1 (Homo sapiens, UniProt Q00613 1-529). To be noted: protein: recombinant; tags: N-terminal GST; chain copies: 3; dsDNA, one strand shown. In short, it runs like this:
as §1

The target in the next assay is T8, SPIC (Homo sapiens, UniProt Q8N5J4 1-248).
T8 sequence: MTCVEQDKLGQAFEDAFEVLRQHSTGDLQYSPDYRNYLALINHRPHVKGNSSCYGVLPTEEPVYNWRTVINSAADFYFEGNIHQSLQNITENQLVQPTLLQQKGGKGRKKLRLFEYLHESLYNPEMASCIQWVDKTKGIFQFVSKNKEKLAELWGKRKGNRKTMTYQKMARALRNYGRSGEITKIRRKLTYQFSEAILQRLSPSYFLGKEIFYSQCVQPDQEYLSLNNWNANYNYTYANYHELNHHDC
To be noted: protein: recombinant; tags: N-terminal GST; dsDNA, one strand shown. In short, it runs like this: as §1

The next assay has as its target ELF4 (Homo sapiens, UniProt Q99607 1-663). To be noted: protein: recombinant; tags: N-terminal GST; dsDNA, one strand shown. Summed up:
as §1

The target in the next assay is T9, ELK4 (Homo sapiens, UniProt P28324-2 1-405).
T9 sequence: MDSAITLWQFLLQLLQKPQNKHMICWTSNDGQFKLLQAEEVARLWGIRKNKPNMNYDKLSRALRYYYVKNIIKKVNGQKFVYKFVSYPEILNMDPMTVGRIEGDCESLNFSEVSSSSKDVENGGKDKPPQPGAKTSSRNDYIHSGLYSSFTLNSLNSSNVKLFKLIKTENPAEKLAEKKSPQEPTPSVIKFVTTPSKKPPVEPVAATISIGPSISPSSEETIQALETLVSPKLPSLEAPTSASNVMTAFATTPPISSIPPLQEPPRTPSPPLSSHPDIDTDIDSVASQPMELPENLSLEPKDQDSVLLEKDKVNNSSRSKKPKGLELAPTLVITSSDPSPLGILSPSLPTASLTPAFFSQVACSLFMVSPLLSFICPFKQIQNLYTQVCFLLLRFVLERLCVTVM
To be noted: protein: recombinant; tags: N-terminal GST; dsDNA, one strand shown. Summed up:
as §1

The next assay deals with T10, ETV2 (Homo sapiens, UniProt O00321 1-342).
T10 sequence: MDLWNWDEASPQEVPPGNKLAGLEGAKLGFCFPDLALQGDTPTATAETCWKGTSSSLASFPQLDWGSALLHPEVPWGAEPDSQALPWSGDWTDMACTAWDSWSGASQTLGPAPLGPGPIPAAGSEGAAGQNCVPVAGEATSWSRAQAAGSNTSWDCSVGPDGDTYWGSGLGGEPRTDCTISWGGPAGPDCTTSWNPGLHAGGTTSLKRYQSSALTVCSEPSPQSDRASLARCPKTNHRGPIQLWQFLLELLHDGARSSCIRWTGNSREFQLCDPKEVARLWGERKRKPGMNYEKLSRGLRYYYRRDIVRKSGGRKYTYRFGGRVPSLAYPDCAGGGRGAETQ
To be noted: protein: recombinant; tags: N-terminal GST; dsDNA, one strand shown. Summed up:
as §1

Another assay concerns the target T11, ELF3 (Homo sapiens, UniProt P78545 1-371).
T11 sequence: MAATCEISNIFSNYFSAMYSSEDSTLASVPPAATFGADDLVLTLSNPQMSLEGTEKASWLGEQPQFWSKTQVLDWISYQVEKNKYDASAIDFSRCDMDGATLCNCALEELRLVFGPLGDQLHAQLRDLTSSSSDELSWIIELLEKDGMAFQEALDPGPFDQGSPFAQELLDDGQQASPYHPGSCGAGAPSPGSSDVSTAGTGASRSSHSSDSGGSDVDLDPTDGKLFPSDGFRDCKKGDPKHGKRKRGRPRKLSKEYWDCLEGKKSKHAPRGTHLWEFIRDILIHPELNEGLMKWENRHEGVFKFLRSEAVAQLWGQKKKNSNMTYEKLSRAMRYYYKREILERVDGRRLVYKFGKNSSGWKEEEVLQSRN
Conditions: protein: recombinant; tags: N-terminal GST; dsDNA, one strand shown. In short, it runs like this:
as §1

The next assay deals with CRX (Homo sapiens, UniProt O43186 1-299). Conditions: protein: recombinant; tags: N-terminal GST; dsDNA, one strand shown. Summed up:
as §1

Another assay has as its target ETV1 (Homo sapiens, UniProt P50549 1-477). Conditions: protein: recombinant; tags: N-terminal GST; dsDNA, one strand shown. Summed up: as §1

HSF1, sequence (Q00613 whole entry): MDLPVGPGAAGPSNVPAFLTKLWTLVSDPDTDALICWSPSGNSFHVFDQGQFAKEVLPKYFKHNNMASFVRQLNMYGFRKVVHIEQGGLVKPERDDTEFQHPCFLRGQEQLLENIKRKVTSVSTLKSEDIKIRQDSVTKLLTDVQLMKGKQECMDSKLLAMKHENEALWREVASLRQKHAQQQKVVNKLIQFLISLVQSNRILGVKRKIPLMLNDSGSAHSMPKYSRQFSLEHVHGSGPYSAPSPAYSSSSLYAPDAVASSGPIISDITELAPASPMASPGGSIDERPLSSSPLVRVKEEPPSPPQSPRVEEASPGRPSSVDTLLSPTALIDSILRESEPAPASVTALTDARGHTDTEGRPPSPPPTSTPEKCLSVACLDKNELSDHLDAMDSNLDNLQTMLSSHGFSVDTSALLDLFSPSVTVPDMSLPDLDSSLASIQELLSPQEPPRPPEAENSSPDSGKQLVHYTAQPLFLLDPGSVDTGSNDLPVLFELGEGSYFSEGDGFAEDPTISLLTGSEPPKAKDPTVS
ETV5, sequence (P41161 whole entry): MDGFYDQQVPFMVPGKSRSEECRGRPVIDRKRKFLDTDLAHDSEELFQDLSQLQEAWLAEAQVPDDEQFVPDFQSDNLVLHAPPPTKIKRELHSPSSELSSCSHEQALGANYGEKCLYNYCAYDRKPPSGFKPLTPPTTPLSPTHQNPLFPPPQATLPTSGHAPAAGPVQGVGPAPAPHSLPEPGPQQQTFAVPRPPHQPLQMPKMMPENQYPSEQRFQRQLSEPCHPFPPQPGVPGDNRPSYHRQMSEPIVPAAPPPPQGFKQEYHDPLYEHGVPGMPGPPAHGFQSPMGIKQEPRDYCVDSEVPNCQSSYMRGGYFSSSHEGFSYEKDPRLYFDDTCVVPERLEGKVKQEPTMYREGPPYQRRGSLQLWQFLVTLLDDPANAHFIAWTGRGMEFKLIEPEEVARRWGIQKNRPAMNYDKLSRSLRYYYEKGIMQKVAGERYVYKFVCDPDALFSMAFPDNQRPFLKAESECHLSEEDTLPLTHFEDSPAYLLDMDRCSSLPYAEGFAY
SPIB, sequence (Q01892 whole entry): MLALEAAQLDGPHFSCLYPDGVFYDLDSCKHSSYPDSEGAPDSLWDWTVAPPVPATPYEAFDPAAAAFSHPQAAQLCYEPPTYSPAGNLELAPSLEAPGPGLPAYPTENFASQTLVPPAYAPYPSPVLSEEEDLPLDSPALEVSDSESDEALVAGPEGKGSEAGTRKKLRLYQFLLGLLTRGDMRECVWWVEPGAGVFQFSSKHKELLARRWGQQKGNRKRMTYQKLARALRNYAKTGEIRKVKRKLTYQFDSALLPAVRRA
ELF1, sequence (P32519 whole entry): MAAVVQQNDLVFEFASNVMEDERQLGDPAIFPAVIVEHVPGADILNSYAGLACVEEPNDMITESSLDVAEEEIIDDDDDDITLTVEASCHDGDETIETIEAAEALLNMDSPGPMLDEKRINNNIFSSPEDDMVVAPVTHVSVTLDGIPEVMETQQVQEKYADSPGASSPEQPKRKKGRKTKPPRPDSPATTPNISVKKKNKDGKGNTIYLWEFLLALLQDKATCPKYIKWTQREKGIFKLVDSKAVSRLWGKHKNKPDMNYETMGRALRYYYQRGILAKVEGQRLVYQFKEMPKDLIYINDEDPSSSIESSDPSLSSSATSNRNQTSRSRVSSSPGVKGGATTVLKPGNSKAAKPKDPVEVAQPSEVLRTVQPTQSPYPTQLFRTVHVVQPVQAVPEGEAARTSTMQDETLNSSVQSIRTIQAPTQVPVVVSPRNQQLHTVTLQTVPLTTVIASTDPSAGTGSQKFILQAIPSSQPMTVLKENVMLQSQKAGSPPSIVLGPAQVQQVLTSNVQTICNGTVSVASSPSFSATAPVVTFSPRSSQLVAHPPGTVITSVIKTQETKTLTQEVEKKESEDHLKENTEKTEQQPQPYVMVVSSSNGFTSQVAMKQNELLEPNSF
ETV1, sequence (P50549 whole entry): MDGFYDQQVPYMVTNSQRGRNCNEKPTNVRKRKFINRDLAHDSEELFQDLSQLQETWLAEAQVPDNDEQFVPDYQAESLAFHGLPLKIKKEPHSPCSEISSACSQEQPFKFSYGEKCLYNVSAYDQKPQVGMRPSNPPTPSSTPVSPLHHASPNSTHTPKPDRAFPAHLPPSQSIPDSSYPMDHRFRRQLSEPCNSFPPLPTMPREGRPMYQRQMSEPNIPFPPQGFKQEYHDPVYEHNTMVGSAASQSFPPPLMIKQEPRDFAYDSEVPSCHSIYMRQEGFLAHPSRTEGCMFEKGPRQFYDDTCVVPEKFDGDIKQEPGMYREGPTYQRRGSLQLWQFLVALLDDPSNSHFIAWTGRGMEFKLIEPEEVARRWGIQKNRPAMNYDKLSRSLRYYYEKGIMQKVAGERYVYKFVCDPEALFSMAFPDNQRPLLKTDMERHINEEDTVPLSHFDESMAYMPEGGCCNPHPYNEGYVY
ELF4, sequence (Q99607 whole entry): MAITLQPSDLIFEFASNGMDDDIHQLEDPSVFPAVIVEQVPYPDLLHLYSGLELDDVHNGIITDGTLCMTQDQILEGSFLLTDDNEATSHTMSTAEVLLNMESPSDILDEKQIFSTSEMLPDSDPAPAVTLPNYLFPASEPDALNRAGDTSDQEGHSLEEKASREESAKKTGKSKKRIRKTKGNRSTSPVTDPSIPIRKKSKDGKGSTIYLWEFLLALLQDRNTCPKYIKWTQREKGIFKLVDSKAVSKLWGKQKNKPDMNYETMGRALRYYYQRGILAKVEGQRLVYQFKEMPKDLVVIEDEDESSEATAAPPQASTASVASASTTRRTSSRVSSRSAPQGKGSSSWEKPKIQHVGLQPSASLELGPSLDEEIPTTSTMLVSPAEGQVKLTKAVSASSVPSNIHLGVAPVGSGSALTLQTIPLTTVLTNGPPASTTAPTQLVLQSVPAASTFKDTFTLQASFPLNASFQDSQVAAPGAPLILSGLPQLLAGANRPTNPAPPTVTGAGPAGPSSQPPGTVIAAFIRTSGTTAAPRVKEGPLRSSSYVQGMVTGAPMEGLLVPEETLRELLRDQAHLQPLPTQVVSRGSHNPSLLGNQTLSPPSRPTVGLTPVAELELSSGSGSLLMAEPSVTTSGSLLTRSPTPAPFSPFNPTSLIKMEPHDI
CRX, sequence (O43186 whole entry): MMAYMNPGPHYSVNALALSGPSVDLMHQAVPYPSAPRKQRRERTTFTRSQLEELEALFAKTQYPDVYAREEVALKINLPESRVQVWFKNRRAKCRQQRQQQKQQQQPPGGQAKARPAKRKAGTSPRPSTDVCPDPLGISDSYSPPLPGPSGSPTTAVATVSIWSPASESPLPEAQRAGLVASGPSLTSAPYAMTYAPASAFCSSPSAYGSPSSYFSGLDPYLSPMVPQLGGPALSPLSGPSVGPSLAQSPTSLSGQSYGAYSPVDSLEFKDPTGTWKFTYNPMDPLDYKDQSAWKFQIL

ACTCCC: the binding signal was 1.52 fold enrichment (6-mer frequency, TF over GST control) with FLI1; 1.2 fold enrichment (6-mer frequency, TF over GST control) in the assay with ELK1; 1.42 fold enrichment (6-mer frequency, TF over GST control) in the assay with GABPA; 1.45 fold enrichment (6-mer frequency, TF over GST control) with ERG; 1.46 fold enrichment (6-mer frequency, TF over GST control) with ELF1; 1.38 fold enrichment (6-mer frequency, TF over GST control) in the assay with EHF. Besides, the binding signal with SPI1 was 1.38 fold enrichment (6-mer frequency, TF over GST control); with SPIB, 1.42 fold enrichment (6-mer frequency, TF over GST control); in the assay with ELK3, 1.43 fold enrichment (6-mer frequency, TF over GST control); in the assay with FEV, 1.32 fold enrichment (6-mer frequency, TF over GST control); with ETV5, 1.42 fold enrichment (6-mer frequency, TF over GST control); in the assay with HSF1 it was 1.15 fold enrichment (6-mer frequency, TF over GST control). Besides, the binding signal is 1.46 fold enrichment (6-mer frequency, TF over GST control) in the assay with SPIC; 1.31 fold enrichment (6-mer frequency, TF over GST control) with ELF4; 1.32 fold enrichment (6-mer frequency, TF over GST control) with ELK4; 1.11 fold enrichment (6-mer frequency, TF over GST control) in the assay with ETV2; 1.25 fold enrichment (6-mer frequency, TF over GST control) with ELF3; 1.13 fold enrichment (6-mer frequency, TF over GST control) with CRX. Moreover, the binding signal with ETV1 is 1.25 fold enrichment (6-mer frequency, TF over GST control).
